High-throughput results from PubChem.
This is one part of a sample in which hits are shown more often than they occur.
LmPK inh = inhibitors of Leishmania mexicana pyruvate kinase | Potency, µM (titrated, usually from 57.5 µM), without a hit: at the highest dose activity change, negative = inhibition, most hits filed as inhibitors | 290,000 compounds, 0.37% hits | AID 1721 | purified LmPK, Kinase-Glo ATP luminescence, 1 h; note: potency is the fitted concentration of half-maximal effect; % is set by controls: 0 for no effect and ±100 for the full control effect
Target sequence (Q27686 whole entry, looked up): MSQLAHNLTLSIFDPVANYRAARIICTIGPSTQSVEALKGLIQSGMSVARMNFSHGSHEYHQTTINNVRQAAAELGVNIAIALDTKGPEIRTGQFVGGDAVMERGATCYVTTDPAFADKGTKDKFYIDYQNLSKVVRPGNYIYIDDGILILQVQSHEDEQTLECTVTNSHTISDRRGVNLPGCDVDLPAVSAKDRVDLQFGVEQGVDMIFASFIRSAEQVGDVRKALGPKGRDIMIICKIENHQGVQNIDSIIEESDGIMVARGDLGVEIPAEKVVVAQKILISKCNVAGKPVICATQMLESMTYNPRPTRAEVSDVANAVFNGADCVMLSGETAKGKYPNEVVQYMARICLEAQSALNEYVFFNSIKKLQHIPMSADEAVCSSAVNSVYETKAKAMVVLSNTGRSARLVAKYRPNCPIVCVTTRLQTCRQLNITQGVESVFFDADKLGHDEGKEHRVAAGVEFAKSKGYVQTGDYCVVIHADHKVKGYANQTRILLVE
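In 50 mM imidazole pH 7.2 with 7 mM MgCl2, LmPK (0.1 nM) turned over PEP (0.5 mM) and ADP (0.1 mM) for 1 h at room temperature. Luciferase read-out of ATP.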
Giardia FBPA inh = Giardia lamblia aldolase inhibition | AID 2451 | Potency, µM (highest dose often 59.6 µM), without a hit: top-dose activity, negative = inhibition, most hits filed as inhibitors | A8B2U2 | purified Giardia FBPA | 290,000 compounds, 0.71% hits; note: potency is the fitted concentration of half-maximal effect; % is set by controls: 0 for no effect and ±100 for the full control effect; nearly all actives have a fitted effect of over 55% in size
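Giardia FBPA (40 nM reagent) was preincubated 10 min at RT with compound (up to 57.5 uM final), then substrate plus GAPDH/TPI/NAD/arsenate coupling system with diaphorase/resazurin was added; resorufin fluorescence (525/598 nm) was read after 20 min.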
Sm TGR block = inhibitors of Schistosoma mansoni thioredoxin glutathione reductase. Q962Y6. purified TGR, DTNB reduction, TNB absorbance 405 nm. Potency, µM (series often up to 114 µM), inactives show at the top dose activity change, negative = inhibition, hits mostly inhibitors. 360,000 compounds, 3% hits. AID 485364; note: potency is the fitted concentration of half-maximal effect; % is set by controls: 0 for no effect and ±100 for the full control effect; nearly all actives have a fitted effect of over 60% in size
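Kinetic colorimetric format: TGR-catalysed, NADPH-driven DTNB reduction monitored via TNB absorbance. Enzyme dispensed at 20 nM; compound exposure 15 min at room temperature before reaction start.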
TbPYK inhibitor = inhibitors of Trypanosoma brucei pyruvate kinase; 410,000 compounds, 0.12% hits; AID 624173; Potency, µM (top dose mostly 76.8 µM), inactives show top-dose activity, negative = inhibition, usual class: inhibitors; Q57TT1; TbPYK enzyme, Kinase-Glo Plus ATP luminescence, 45 min; note: potency is the fitted concentration of half-maximal effect; % is set by controls: 0 for no effect and ±100 for the full control effect; nearly all actives have a fitted effect of over 50% in size
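Readout: single end-point luminescence (Kinase-Glo Plus, 10 min). Reaction conditions were TbPYK/substrate plus 130 uM ADP, 45 min at RT, pH 7.2 TEA buffer. No-enzyme wells served as controls, and data were normalized before concentration-response fitting.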
Shiga inhibitor = Shiga toxin inhibition. AID 2315. Vero cells, Shiga toxin protein synthesis inhibition reporter. 290,000 compounds, 9.2% hits. inhibition, % at 38.7 µM; in the data active = inhibition mostly above about 28%, no sharp cut-off; inactive = mostly below about 43%; note: 0% is about no effect
CHX counter = counter-screen hit for Shiga toxin inhibitors, cycloheximide. cell reporter, cycloheximide protein synthesis inhibition counterscreen. max response, %. 300,000 compounds, 12% hits; in the data active = max response mostly above about 13%, no sharp cut-off; inactive = mostly below about 14%; note: read at 38.3 µM for the half of the compounds with a filed dose; 0% is about no effect
* hit, by the source's call; ? = inconclusive; · = no result shown; + = active, no number; ! = not confirmed by another sample; [ ] = another dose, or the depositor's remark. Unless noted, calls come from the whole dose curve; as a rule, active = well fitted curve in the direction sought with a large enough effect; inconclusive = small, poorly fitted or top-dose-only effect, or another doubt; inactive = no such curve, though single readings can be large; an effect the other way counts as inactive or inconclusive.

SMILES	LmPK inh	Giardia FBPA inh	Sm TGR block	TbPYK inhibitor	Shiga inhibitor	CHX counter
COc1ccc(NC(=O)NC(=O)c2ccccc2)cc1	-5.6%	-2.1%	0.3%	-3.9%	·	25.0*
Cc1cc(-c2n[nH]c(=S)n2Cc2ccccc2)cs1	?	10.5%	2.9%	3.55µM*	15.5	-1.5
COC(=O)N/N=C/c1ccc(Oc2ccccc2)cc1	-11.4%	-2.3%	2.2%	-0.6%	91.9*	46.4*
O=C(Nc1ccccc1)Nc1c(F)cccc1F	-9.6%	-1.0%	5.3%	-8.2%	43.4*	41.2*
Cc1cccc(NC(=O)CSc2nc3c([nH]c4ccccc43)c(=O)n2-c2ccc(F)cc2)c1C	·	·	11.1%	-4.8%	·	·
Cc1cc(C)cc(-n2cnc3cc(C(=O)NC4CCCCCC4)ccc32)c1	·	·	-8.9%	4.9%	·	·
Cc1ccc(N/N=C(\C#N)C(=N)N2CCCCCC2)cc1	-1.2%[11.5 µM]	3.4%	-6.5%	1.8%	94.0*	37.3*
COc1ccc(NC(=O)CSc2ccccn2)c([N+](=O)[O-])c1	0.1%	0.6%	0.0%	10.8%	101.9*	36.8*
COc1cc(Cl)c(C)cc1NC(=O)CCn1c(=O)c2cccn2c2cccnc21	·	·	-3.5%	1.6%	·	·
COC(=O)c1cccc(NC2CC(=O)N(c3ccc(OC)c(OC)c3)C2=O)c1 (stereo not drawn)	0.1%	-5.5%	35.5µM*	-4.1%	-4.0	-1.6
COc1ccc(C(=O)Nc2nnc(SCC(=O)Nc3ccc(NC(C)=O)cc3)s2)c(OC)c1	-6.0%	·	5.9%	3.5%	118.8*	48.1*
Cc1cccc(NC(=O)CSc2nnc3ccc(-c4ccccn4)nn23)c1	·	·	7.5%	11.5%	·	·
Cc1ccc(C(=O)OCC(=O)NC(C)C2CC3CCC2C3)cc1N (stereo not drawn)	·	·	·	-6.1%	·	·
Cc1ccc(C)c(CSc2nc3c([nH]c4ccccc43)c(=O)n2C)c1	·	·	-15.2%	1.2%	·	·
FC(F)(F)c1ccc(NCCc2ccccc2)nc1	-3.5%	-0.3%	0.3%	0.7%	19.3	14.5*
COc1ccc(-c2csc(NC(=S)NC(=O)c3cc4ccccc4o3)n2)cc1Br	-0.5%	-29.6%	11.1%	6.9%	17.7	14.2*
COc1ccccc1C(=O)Nc1ccccc1N1CCN(S(C)(=O)=O)CC1	3.2%	20.1%	-0.1%	-2.6%	6.5	1.1
O=C(COc1ccc(/C=N/NC(=O)c2cc3ccccc3o2)cc1Cl)Nc1ccccc1	11.0%	-7.8%	-30.2%	-9.9%	61.9*	47.3*
Cc1cc(C)c(N=C2SCC(=O)N2Cc2ccco2)c(C)c1	2.6%	16.1%	-20.3%	0.6%	-11.2	-1.5
Cc1nc2cnc(N(C)C)nc2n(C)c1=O	·	-4.2%	·	-2.3%	·	·
COc1ccc(-c2cc3c(o2)CCCC3OCCN2CCOCC2)cc1 (stereo not drawn)	·	·	·	-6.1%	·	·
O=C(Nc1ccccc1)Nc1cc(Cl)cc(Cl)c1	-0.1%	-0.1%	0.0%	2.2%	39.5	25.5
Cc1ccc(S(=O)(=O)NC(=O)Nc2cc(C)on2)cc1	-1.5%	1.9%	14.7%	4.8%	-6.5	1.0
Cc1ccc(C)c(N2CCN(C(=O)c3cc(S(=O)(=O)N4CCCC4)c[nH]3)CC2)c1	·	·	-4.2%	2.1%	·	·
CCC(=O)Nc1ccc2ccccc2c1	-1.2%	0.2%	-5.7%	-4.8%	26.6	21.0
SMILES	LmPK inh	Giardia FBPA inh	Sm TGR block	TbPYK inhibitor	Shiga inhibitor	CHX counter
COc1cccc(CNS(=O)(=O)c2c(C(=O)N3CCC(C)CC3)c(C)n(C)c2C)c1	·	·	5.5%	-7.4%	·	·
CCN(CCn1cccn1)C(=O)c1cc(COc2ccc(F)c(F)c2)on1	1.0%	-6.3%	-10.9%	-1.2%	50.0*	30.4*
Cc1ccc(NC(=O)CSc2nnc(-c3ccc([N+](=O)[O-])cc3)o2)c(C)c1	·	·	-2.3%	2.5%	·	·
N#C/C(=C\c1ccc(OC(F)F)cc1)C(=O)N1CCCCC1	-9.0%	-3.3%	9.3%	-4.6%	46.1*	27.5*
COc1cccc(NS(=O)(=O)NC(=O)c2c[nH]c3ccccc23)c1	-3.8%	·	0.4%	1.4%	53.0	45.3*
COc1ccc(N2CCCC2)c(NC(=O)c2ccc([N+](=O)[O-])o2)c1	-2.5%	-8.7%	?	-7.0%	-3.2	-1.5
CC(C)NC(=O)CCC(=O)N1Cc2ccccc2Oc2ncccc21	·	·	2.7%	2.0%	·	·
Cc1cc(C(=O)Nc2cccc3ccccc23)co1	-9.7%	·	-8.0%	4.5%	27.6	14.2*
N#Cc1ccccc1CSCCNC(=O)Cc1c(F)cccc1Cl	6.2%	-0.9%	-2.9%	-3.8%	28.2	16.6*
COc1ccc(CCNC(=O)c2c(C)oc3nc(C)nc(N4CCOCC4)c23)cc1OC	·	·	5.6%	7.9%	·	·
CCc1nnc(NC(=O)c2ccc(OC)cc2OC)s1	-7.3%	-6.1%	-17.1%	-7.4%	65.7*	37.8*
Cc1ccc(C(=O)N/N=C\c2ccc[nH]2)cn1	3.2%	-15.5%	-0.3%	3.1%	23.8	18.6*
Cc1ccc(S(=O)(=O)N2CCn3cccc3C2C)cc1 (stereo not drawn)	·	·	?	-4.8%	·	·
CC(C)CC1(C(=O)NCCN2CCOCC2)C=CCN1C(=O)c1ccccc1 (stereo not drawn)	-2.4%	-0.3%	-13.0%	-4.6%	-9.3	-0.7
Clc1nc(CN2CCCCC2)nc2sc3c(c12)CCC3	1.3%	-0.3%	22.4µM*	2.8%	34.8	2.6
O=C(Nc1ccccc1C(F)(F)F)c1ccccn1	-3.6%	-20.6%	-1.7%	4.0%	39.8	31.6*
COc1cc(C2C(C(=O)Nc3ccc(C)cc3C)=C(C)Nc3nc4ccccc4n32)cc(OC)c1OC (stereo not drawn)	·	·	-0.6%	1.7%	·	·
CCN(Cc1ccccc1)c1ccccc1	·	·	·	1.2%	·	·
N#Cc1nc(COc2ccc(F)cc2)oc1NCCCn1ccnc1	3.9%	5.2%	-13.2%	1.9%	20.0	-3.0
COc1cc(NC(=O)c2noc3c2CC(C(C)(C)C)CC3)cc(OC)c1OC (stereo not drawn)	·	·	9.1%	2.5%	·	·
CCCCc1ccc(NC(=S)NN2CCOCC2)cc1	3.0%	17.9%	-20.7%	-2.1%	110.6*	67.3*
COc1cc(-c2nnn(CC(=O)Nc3ccc(OC(F)(F)F)cc3)n2)cc(OC)c1OC	·	·	6.2%	1.4%	·	·
O=C(COc1ccc(S(=O)(=O)N2CCOCC2)cc1Cl)NCc1ccc2c(c1)OCO2	·	·	·	-2.4%	·	·
